KDM4E inh = inhibitors of human JMJD2E histone demethylase; JMJD2E catalytic domain, FDH-coupled NADH fluorescence (FDH is formaldehyde dehydrogenase); 1.6% of 230,000 active; Potency, µM (titrated, usually from 57.1 µM), inactives show at the top dose activity change, negative = inhibition, usual class: inhibitors; B2RXH2;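 further: potency means the concentration at half of the fitted maximal effect; 0% = wells with enzyme and -100% = buffer wells without enzyme; nearly all actives have a fitted effect of over 50% in size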
Target sequence (B2RXH2 1-337 limits assumed): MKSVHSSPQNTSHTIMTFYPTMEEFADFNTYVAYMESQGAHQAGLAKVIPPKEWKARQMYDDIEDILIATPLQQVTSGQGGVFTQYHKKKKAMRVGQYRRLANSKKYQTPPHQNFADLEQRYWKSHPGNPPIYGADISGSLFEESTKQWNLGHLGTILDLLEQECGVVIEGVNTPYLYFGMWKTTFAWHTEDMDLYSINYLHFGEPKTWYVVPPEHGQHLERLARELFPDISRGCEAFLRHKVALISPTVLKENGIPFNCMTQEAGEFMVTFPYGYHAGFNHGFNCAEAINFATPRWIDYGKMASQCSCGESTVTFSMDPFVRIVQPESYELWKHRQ
HPGD block = blocks human HPGD enzyme activity; P15428; purified HPGD, NADH fluorescence kinetic, PGE2 substrate; Potency, µM, inactives show at the highest dose activity change, negative = inhibition, actives largely listed as inhibitors; 4.3% of 150,000 active; AID 894; further: potency means the concentration at half of the fitted maximal effect
Target sequence (P15428 whole entry, looked up): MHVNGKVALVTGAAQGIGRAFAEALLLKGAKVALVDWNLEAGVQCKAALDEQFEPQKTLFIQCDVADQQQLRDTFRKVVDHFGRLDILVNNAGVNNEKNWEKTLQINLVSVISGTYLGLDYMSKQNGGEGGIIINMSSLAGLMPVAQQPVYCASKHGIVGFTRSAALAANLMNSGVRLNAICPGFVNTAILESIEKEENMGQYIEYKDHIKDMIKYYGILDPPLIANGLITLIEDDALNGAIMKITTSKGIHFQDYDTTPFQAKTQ
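NADH formation kinetics: reaction with 30 uM PGE2 and 1 mM NAD+ (final), 20 nM enzyme, Tris-HCl pH 8 with Tween 20, after 15 min compound preincubation at room temperature. Fluorescence change, last versus first of five reads.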
ALDH1A1 inh = inhibitors of human aldehyde dehydrogenase 1A1; Purified ALDH1A1, NADH fluorescence, propionaldehyde substrate; AID 1030; 7.3% of 220,000 active; Potency, µM (highest dose often 75.3 µM), inactives show top-dose activity, negative = inhibition, actives largely listed as inhibitors; P00352;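 further: potency means the concentration at half of the fitted maximal effect; plate controls were no enzyme wells and a reference inhibitor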
PNC assembly inh = blocks assembly of the perinucleolar compartment | PC3M PTB-GFP, PNC prevalence imaging, 16 h; hits give low values | 3.1% of 140,000 active | activity change (PNC), negative = inhibition, % at 10 µM | AID 2417;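 active means readout at or below -70, meaning at least 70% loss of cells showing the perinucleolar compartment, a nuclear body marking cancer cells; inconclusive means readout between -30 and a set limit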;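 further: plate controls were DMSO wells for no effect and camptothecin positive control wells for full effect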
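Read-out is percentage of cells bearing a perinucleolar compartment, from automated 20x imaging of fixed, Hoechst-stained PC3M PTB-GFP cells. Cells were seeded 4 h, then exposed 16 h to compound (23 nl of library stock) in duplicate plates.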
* = called active by the depositor; u = inconclusive; x = no result shown; [ ] = dose if it differs, or a comment. An excerpt weighted towards active compounds, which were near 11% of everything screened. Unless noted, the call rests on the fitted dose curve; in most records, active means well fitted inhibition curve with a large enough effect (not every such curve was filed as active); inconclusive means small, poorly fitted or top-dose-only effect, or another doubt; inactive means no such curve, though single readings can be large or run the other way. Unless noted, on the % scale 0 is the no-effect control and ±100 the full control effect.

SMILES	KDM4E inh	HPGD block	ALDH1A1 inh	PNC assembly inh
Cc1ccc(S(=O)(=O)c2nc(-c3ccco3)oc2NCC2CCCO2)cc1 (centres undefined)	u	-17%	10µM*	13
CC(C)(C)C(=O)N1CCc2cc(-c3csc(N)n3)ccc21	-3%	-23%	-2%	25
CCCOC(=O)c1ccc(NC(=O)c2ccoc2C)cc1	-4%	32µM*	u	u
COc1ccc(NC(=O)c2ccc3c(c2)NC(=O)CS3)cc1S(=O)(=O)Nc1ccc(Br)cc1	u	x	10µM*	x
COc1ccc(-n2c(=O)cc(N3CCc4ccccc43)[nH]c2=O)cc1	-9%	-20%	-2%	44
CCCn1c(SCC(=O)N2CCN(c3ccccc3)CC2)nc2ccccc2c1=O	-1%	-3%	-7%	33
CCCCNC(=O)Nc1ncn[nH]1	4%	x	x	x
Nc1ccc(O)c2c1C(=O)c1ccccc1C2=O	-1%	13µM*	-4%	9
O=C1CN(C(=O)COC(=O)C2=COCCO2)c2ccccc2N1	1%	x	12%	u
OCCN(CCO)CC(O)COCCC12CC3CC(CC(C3)C1)C2 (centres undefined)	1%	-5%	u	41
COc1ccc(C(=O)NCc2nnc(SCC(=O)N3CCc4ccccc43)n2Cc2ccccc2)cc1	-1%	-17%	u	-100*
CNc1nc(-c2ccc3c(c2)CCN3C(=O)c2ccccc2F)c(C)s1	-7%	x	11µM*	x
O=c1c2ccccc2nc(SCc2ccccc2)n1Cc1ccco1	4%	-25%	20µM*	5
S=c1nc(-c2cc(Cl)cc(Cl)c2)[nH][nH]1	2%	x	11µM*	x
CCOC(=O)c1cccc(NC(=O)CCS(=O)(=O)c2ccc(Br)s2)c1	-5%	10%	11%	u
CCCCn1c(SCC(=O)Nc2nccs2)nc2ccccc2c1=O	8%	2%	3%	59
Nc1ccc(S(=O)(=O)C(F)(F)F)cc1N	-11%	x	u	x
CC1CCCN(c2nc3ccccc3nc2C(C#N)S(=O)(=O)c2ccccc2)C1 (centres undefined)	u	-8%	u	-15
O=C(O)CCC(=O)Nc1ccc(N2CCCCCC2)cc1	u	-16%	11µM*	16
Cc1c(CN(C)C)c2c(n1Cc1ccccc1)C(=O)c1ccc(Br)cc1-2	-1%	-4%	10µM*	-10
COc1cc(NS(=O)(=O)c2ccc(NC(=S)NC(=O)C3CCCC3)cc2)nc(OC)n1	4%	-19%	25µM*	u
Cc1ccc(CSc2nc3c(cc2C#N)CCC3)cc1	-1%	-2%	7%	11
CN(C)CCNC(=O)c1ccc(Cc2nc3ccccc3[nH]2)cc1	x	3%	-3%	x
COc1ccc(CCCc2nnc(SCC(=O)NN)o2)cc1	7%	x	7.9µM*	x
Cc1nn(CC(=O)Nc2cccnc2)c(=O)c2ccccc12	-4%	x	5%	x
SMILES	KDM4E inh	HPGD block	ALDH1A1 inh	PNC assembly inh
Cc1ccc(-n2c(C)cc(C(=O)CSc3nnnn3C)c2C)cc1	-6%	-28%	u	5
Cc1ccccc1-n1nc(C(=O)c2cccs2)cc(-c2nc3ccccc3[nH]2)c1=N	1%	-10%	3%	-100*
O=C(O)c1cccc(N/N=C/C2=C(Cl)c3cc(Cl)ccc3SC2)c1	-2%	x	20µM*	x
O=C1NC2(CCCc3ccccc32)C(=O)N1CCOc1ccc(Br)cc1 (centres undefined)	-2%	16µM*	4%	-9
COc1cccc(C(=O)NCc2cccnc2)c1	-13%	-11%	2%	u
Oc1ccc2c(c1)OCC1(O)Cc3cc(O)c(O)cc3C21 (centres undefined)	14µM*	u	28µM*	x
CCCn1c2c(c(O)c(C(=O)Nc3nccs3)c1=O)CCCC2	u	x	u	-11
COc1ccccc1C(CCN(Cc1cccs1)C(C)=O)c1ccco1 (centres undefined)	5%	x	8.9µM*	31
CN(Cc1ccccc1)S(=O)(=O)c1cccc2cccnc12	0%	22µM*	8.9µM*	u
Cc1c(C(=O)N2CCCCC2)sc(NC(=O)c2ccco2)c1C#N	-7%	16µM*	-10%	52
CCOCc1nnc(NC(=O)c2cc(OC)c(OC)cc2[N+](=O)[O-])s1	7%	x	1%	x
Cc1ccc(CNC(=O)[C@H](C)[C@@H]2C[C@@]2(C)[C@@H](NC(=O)OCc2ccccc2)c2ccccc2)c(F)c1F	-4%	-17%	2%	x
CCOC(=O)C(NC(C)=O)(Nc1ccc(S(=O)(=O)Nc2cc(C)nc(C)n2)cc1)C(F)(F)F (centres undefined)	9%	4%	14µM*	u
CC1Cc2ccccc2N1C(=O)COC(=O)C1(c2ccccc2F)CCCC1 (centres undefined)	-11%	-3%	-2%	-90*
CCOc1ccccc1NC(=S)Nc1ccc(S(N)(=O)=O)cc1	-7%	x	-7%	x
O=C(C1=NN[C@@H]2C(=O)N(c3cccc(C(F)(F)F)c3)C(=O)[C@H]12)c1cnccn1	-21%	x	x	x
COC(=O)c1ccc(COc2ccc(/C=N/NC(N)=S)cc2)o1	-24%	x	u	x
CC1CC(C)CN(C(=O)c2ccc3c(=O)n(Cc4ccc5c(c4)OCO5)c(=S)[nH]c3c2)C1 (centres undefined)	1%	16µM*	1.4µM*	u
CC(C)NC(=O)N1CCC2(CC1)CCN(C(=O)c1csnn1)CC2	x	-1%	2%	x
O=C(C1CCCN(Cc2ccccc2C(F)(F)F)C1)N1CCCCC1 (centres undefined)	u	-22%	-8%	107
CCCc1cc(=O)[nH]c(SCc2cc(=O)oc3cc(C)c(C(C)C)cc23)n1	u	16µM*	u	-8
Cc1ccc2cc3cc(C(=O)N(CC(=O)NC4CCCC4)c4cccc(C)c4C)sc3nc2c1	5%	u	8%	-106*
CNC(=O)[C@H]1O[C@@H](n2cnc3c(N)ncnc32)[C@H](O)[C@@H]1O	x	x	0%	x
CCN(CC)c1ccc2c(c1)CCCN2	u	-10%	25µM*	-5
Nc1nnc(CC(=O)N/N=C\c2cc([N+](=O)[O-])ccc2O)s1	14µM*	-29%	-8%	u
SMILES	KDM4E inh	HPGD block	ALDH1A1 inh	PNC assembly inh
O=C(NCCC(c1ccccc1)c1ccccc1)c1ccc(Br)o1	2%	14µM*	u	48
CN(C)/C=C/c1onc(-c2ccccc2Cl)c1C#N	u	x	6.3µM*	x
C=CCn1c(SCC(=O)c2cccs2)nc2sc(C)cc2c1=O	-3%	u	11µM*	-18
COc1cc(O)c2c(O)c3c(c4c2c1[C@@]1(C4)C(C)=CCCC1(C)C)[C@H](O)[C@@]1(O)CC(=O)C(C(N)=O)=C(O)[C@]1(O)C3=O	x	-23%	9%[13.5 µM]	x
Cc1cc(/C=C2/NC(=O)NC2=O)c(C)n1C	u	x	3%	x
O=C(CN1CCC(NC(=O)c2ccco2)CC1)Nc1ccccc1[N+](=O)[O-]	2%	x	22µM*	x
O=C(CCC(=O)OCC(=O)c1cccc([N+](=O)[O-])c1)NC1CCCCC1	3%	x	x	x
CN(c1ccccc1C(=O)Nc1ccc(S(=O)(=O)N2CCCCC2)cc1)S(C)(=O)=O	-1%	4%	-4%	-20
C=CCN1C(=O)/C(=C/c2ccc(OC)cc2)S/C1=N/c1nccs1	4%	-8%	u	12

Source: PubChem (National Center for Advancing Translational Sciences (NCATS))
